# Assay results: ChEMBL document CHEMBL1961873, “Compounds: GSK PKIS; Assays: Nanosyn kinase panel” (2012)
# Target: Receptor-type tyrosine-protein kinase FLT3 (Homo sapiens) (UniProt P36888)
# Conditions: at 1 µM
row,Structure (SMILES),inhibition [%]
1,Fc1cccc(COc2ccc(Nc3ncnc4sc(-c5cccs5)cc34)cc2Cl)c1,3.27
2,CC1=C(C(=O)Nc2ccc3[nH]ncc3c2)C(c2ccc(F)cc2)NC(=O)N1 (stereo not drawn),0.62
3,CCn1c(-c2nonc2N)nc2c(N3CCCC3)nccc21,-2
4,NS(=O)(=O)c1ccc(N/N=C2\C(=O)Nc3ccc(C(=O)NCCc4c[nH]cn4)cc32)cc1,23.4
5,CC(C)=Cc1cccc2c1/C(=N/Nc1ccc(S(N)(=O)=O)cc1)C(=O)N2,48.9
6,COc1cc2ncn(-c3cc(O[C@H](C)c4ccccc4Cl)c(C(N)=O)s3)c2cc1OC,24.8
7,COc1cc2ncn(-c3cc(O[C@@H](C)c4ccccc4Cl)c(C(N)=O)s3)c2cc1OC,3.2
8,Fc1cccc(COc2ccc(Nc3ncnc4cc(-c5ccc[nH]5)sc34)cc2Cl)c1,2.33
9,CN1CCC(C(=O)Nc2n[nH]c3nnc(-c4ccccc4)cc23)CC1,1.88
10,Cn1cc(C=C2C(=O)Nc3cccnc32)c2ccccc21,66.2
11,COc1ccc(-c2nn3ncccc3c2-c2ccnc(Nc3ccc(Cl)c(C(F)(F)F)c3)n2)cc1,1.14
12,NC(=O)c1cccc(Nc2nccc(Nc3cccc4[nH]ncc34)n2)c1,48
13,COc1ccc(-c2ccncc2)cc1C(N)=O,2.52
14,CS(=O)(=O)CCN(CC#N)Cc1ccc(-c2ccc3ncnc(Nc4ccc(OCc5cccc(F)c5)c(Cl)c4)c3c2)o1,2.32
15,CNC(=O)c1cncc(/C=C/c2c(Cl)cccc2Cl)c1,2.17
16,CCn1c(-c2nonc2N)nc2c(C#CC(C)(C)O)nc(CN3CCCC3)cc21,-0.42
17,COc1ccccc1Nc1ncc(-c2ccccc2)o1,87.2

row,Structure (SMILES),inhibition [%]
1,Cc1nn(C)c2cc(N(C)c3ccnc(Nc4cccc(S(N)(=O)=O)c4)n3)ccc12,15.4
2,CCn1c(-c2nonc2N)nc2cncc(C(=O)N3CC[C@H](N)C3)c21,1.11
3,O=C(Nc1n[nH]c2nc(-c3ccco3)c(Br)cc12)C1CC1,2.62
4,COc1ccc(-c2coc3ncnc(N)c23)cc1,4.59
5,O=C1NC(=O)C(c2cccc(Cl)c2)=C1Nc1ccc(O)c(Cl)c1,0.95
6,CS(=O)(=O)CCNCc1ccc(-c2ccc3ncnc(Nc4ccc(OCc5cccc(F)c5)c(C(F)(F)F)c4)c3c2)o1,1.21
7,O=C1NC(=O)C(c2ccccc2Cl)=C1Nc1cccc(O)c1,2.8
8,COc1cc2ncn(-c3cc(OCc4ccccc4Cl)c(C(N)=O)s3)c2cc1OC,3.62
9,Nc1ncnc2occ(-c3ccc(NC(=O)Nc4cccc(C(F)(F)F)c4)cc3)c12,93.9
10,COc1cc(C=NNc2ncnc3c2cnn3-c2ccccc2)ccc1O,54.6
11,CC1=C(C(=O)Nc2ccc3[nH]ncc3c2)C(c2ccc(Cl)c(Cl)c2)CC(=O)N1 (stereo not drawn),1.54
12,NC(=O)c1ccc(-c2nc(-c3ccccn3)c(-c3ccc4c(c3)OCO4)[nH]2)cc1,2.37
13,COc1cccc(-n2ncc3c(N/N=C/c4cccc(F)c4)ncnc32)c1,6.78
14,Cc1nnc(-c2ccc(C)c(-c3ccc(C(=O)Nc4cccc(C#N)c4)cc3)c2)o1,1.58
15,N#Cc1c(NC(=O)c2cccc3ccccc23)sc2c1CCCC2,2.23
16,Cc1ccc(NC(=O)c2ccnc(N3CCCC3)c2)cc1-c1ccc(C(=O)NCC2CC2)cc1,7.31
17,COc1cc2ncn(-c3cc(OCc4ccccc4C(F)(F)F)c(C(N)=O)s3)c2cc1OC,9.95

# Tested on: T1, Receptor-type tyrosine-protein kinase FLT3 (Homo sapiens), P36888 [D835Y]
# T1 sequence (whole entry): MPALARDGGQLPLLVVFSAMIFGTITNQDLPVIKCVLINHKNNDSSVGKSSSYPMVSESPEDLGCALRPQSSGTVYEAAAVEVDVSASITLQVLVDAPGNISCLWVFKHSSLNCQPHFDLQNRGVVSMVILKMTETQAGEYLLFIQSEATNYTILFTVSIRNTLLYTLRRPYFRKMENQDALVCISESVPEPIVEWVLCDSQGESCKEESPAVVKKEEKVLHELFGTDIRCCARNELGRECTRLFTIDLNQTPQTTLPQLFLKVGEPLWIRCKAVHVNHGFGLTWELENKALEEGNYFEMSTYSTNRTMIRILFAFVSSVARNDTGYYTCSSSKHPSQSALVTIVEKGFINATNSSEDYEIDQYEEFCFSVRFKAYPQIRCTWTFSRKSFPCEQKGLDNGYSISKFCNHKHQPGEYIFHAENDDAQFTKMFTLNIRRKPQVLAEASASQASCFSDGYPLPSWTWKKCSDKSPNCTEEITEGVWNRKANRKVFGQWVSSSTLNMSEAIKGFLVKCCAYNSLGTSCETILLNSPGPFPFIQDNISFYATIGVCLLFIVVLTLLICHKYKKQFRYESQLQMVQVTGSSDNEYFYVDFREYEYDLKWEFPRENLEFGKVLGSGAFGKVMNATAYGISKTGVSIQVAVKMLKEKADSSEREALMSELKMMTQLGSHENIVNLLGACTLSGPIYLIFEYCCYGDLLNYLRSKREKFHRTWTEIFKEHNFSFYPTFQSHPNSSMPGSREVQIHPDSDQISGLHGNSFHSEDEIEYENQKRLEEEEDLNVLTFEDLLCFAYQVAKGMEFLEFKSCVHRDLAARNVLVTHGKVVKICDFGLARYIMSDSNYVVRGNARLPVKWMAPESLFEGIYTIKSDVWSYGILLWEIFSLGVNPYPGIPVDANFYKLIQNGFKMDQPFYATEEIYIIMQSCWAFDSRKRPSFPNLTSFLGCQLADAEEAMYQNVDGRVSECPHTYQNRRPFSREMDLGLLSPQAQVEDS
# Conditions: at 0.1 µM
row,Structure (SMILES),inhibition [%]
1,Fc1cccc(COc2ccc(Nc3ncnc4sc(-c5cccs5)cc34)cc2Cl)c1,-2.12
2,CC1=C(C(=O)Nc2ccc3[nH]ncc3c2)C(c2ccc(F)cc2)NC(=O)N1 (stereo not drawn),-0.62
3,CCn1c(-c2nonc2N)nc2c(N3CCCC3)nccc21,-4.93
4,NS(=O)(=O)c1ccc(N/N=C2\C(=O)Nc3ccc(C(=O)NCCc4c[nH]cn4)cc32)cc1,8.84
5,CC(C)=Cc1cccc2c1/C(=N/Nc1ccc(S(N)(=O)=O)cc1)C(=O)N2,15.6
6,COc1cc2ncn(-c3cc(O[C@H](C)c4ccccc4Cl)c(C(N)=O)s3)c2cc1OC,5.85
7,COc1cc2ncn(-c3cc(O[C@@H](C)c4ccccc4Cl)c(C(N)=O)s3)c2cc1OC,-3.12
8,Fc1cccc(COc2ccc(Nc3ncnc4cc(-c5ccc[nH]5)sc34)cc2Cl)c1,2.49
9,CN1CCC(C(=O)Nc2n[nH]c3nnc(-c4ccccc4)cc23)CC1,-4.39
10,Cn1cc(C=C2C(=O)Nc3cccnc32)c2ccccc21,32.7
11,COc1ccc(-c2nn3ncccc3c2-c2ccnc(Nc3ccc(Cl)c(C(F)(F)F)c3)n2)cc1,-1.91
12,NC(=O)c1cccc(Nc2nccc(Nc3cccc4[nH]ncc34)n2)c1,10.4
13,COc1ccc(-c2ccncc2)cc1C(N)=O,4.29
14,CS(=O)(=O)CCN(CC#N)Cc1ccc(-c2ccc3ncnc(Nc4ccc(OCc5cccc(F)c5)c(Cl)c4)c3c2)o1,-4.23
15,CNC(=O)c1cncc(/C=C/c2c(Cl)cccc2Cl)c1,-3.3
16,CCn1c(-c2nonc2N)nc2c(C#CC(C)(C)O)nc(CN3CCCC3)cc21,-4.71
17,COc1ccccc1Nc1ncc(-c2ccccc2)o1,5.09

row,Structure (SMILES),inhibition [%]
1,Cc1nn(C)c2cc(N(C)c3ccnc(Nc4cccc(S(N)(=O)=O)c4)n3)ccc12,2.72
2,CCn1c(-c2nonc2N)nc2cncc(C(=O)N3CC[C@H](N)C3)c21,-5.73
3,O=C(Nc1n[nH]c2nc(-c3ccco3)c(Br)cc12)C1CC1,-1.82
4,COc1ccc(-c2coc3ncnc(N)c23)cc1,3.34
5,O=C1NC(=O)C(c2cccc(Cl)c2)=C1Nc1ccc(O)c(Cl)c1,-6.93
6,CS(=O)(=O)CCNCc1ccc(-c2ccc3ncnc(Nc4ccc(OCc5cccc(F)c5)c(C(F)(F)F)c4)c3c2)o1,-2.74
7,O=C1NC(=O)C(c2ccccc2Cl)=C1Nc1cccc(O)c1,3.17
8,COc1cc2ncn(-c3cc(OCc4ccccc4Cl)c(C(N)=O)s3)c2cc1OC,-2.29
9,Nc1ncnc2occ(-c3ccc(NC(=O)Nc4cccc(C(F)(F)F)c4)cc3)c12,18.4
10,COc1cc(C=NNc2ncnc3c2cnn3-c2ccccc2)ccc1O,17.7
11,CC1=C(C(=O)Nc2ccc3[nH]ncc3c2)C(c2ccc(Cl)c(Cl)c2)CC(=O)N1 (stereo not drawn),-2.38
12,NC(=O)c1ccc(-c2nc(-c3ccccn3)c(-c3ccc4c(c3)OCO4)[nH]2)cc1,1.11
13,COc1cccc(-n2ncc3c(N/N=C/c4cccc(F)c4)ncnc32)c1,9.42
14,Cc1nnc(-c2ccc(C)c(-c3ccc(C(=O)Nc4cccc(C#N)c4)cc3)c2)o1,0.86
15,N#Cc1c(NC(=O)c2cccc3ccccc23)sc2c1CCCC2,3.1
16,Cc1ccc(NC(=O)c2ccnc(N3CCCC3)c2)cc1-c1ccc(C(=O)NCC2CC2)cc1,-8.49
17,COc1cc2ncn(-c3cc(OCc4ccccc4C(F)(F)F)c(C(N)=O)s3)c2cc1OC,9.27
